Sampled rows, rich in hits. Any-hit rate of the full collection: about 5.3%.
ALOX15B inhib – blocks human 15-lipoxygenase 2 activity; O15296; purified 15hLO-2, xylenol orange hydroperoxide absorbance; Potency, µM (doses to about 57.1 µM), inactives show at the highest dose activity change, negative = inhibition, hits mostly inhibitors; actives 0.56% (n = 110,000); further: potency means the concentration at half of the fitted maximal effect; nearly all actives have a fitted effect of over 60% in size
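Read-out: hydroperoxide product oxidises ferrous iron, measured as xylenol orange complex via the 573-to-405 nm absorbance ratio after 30 min. Reaction: 50 nM enzyme, 15 min compound preincubation, 45 uM arachidonic acid, 90 min RT, Hepes pH 7.5 with Triton X-100.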
PNC assembly inh – blocks assembly of the perinucleolar compartment; activity change (PNC), negative = inhibition, % at 10 µM; actives 3.1% (n = 140,000); PC3M PTB-GFP, PNC prevalence imaging, 16 h; active compounds read low;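 active means readout at or below -70, meaning at least 70% loss of cells showing the perinucleolar compartment, a nuclear body marking cancer cells; inconclusive means readout between -30 and a set limit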;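 further: plate controls were DMSO wells for no effect and camptothecin positive control wells for full effect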
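Read-out is percentage of cells bearing a perinucleolar compartment, from automated 20x imaging of fixed, Hoechst-stained PC3M PTB-GFP cells. Cells were seeded 4 h, then exposed 16 h to compound (23 nl of library stock) in duplicate plates.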
ALOX12 inhib – 12-hLO (ALOX12) enzyme inhibition. P18054. purified 12-hLO, xylenol orange hydroperoxide absorbance. Potency, µM (highest dose often 57.1 µM), without a hit: top-dose activity change, negative = inhibition, most hits filed as inhibitors. actives 0.12% (n = 150,000); further: potency means the concentration at half of the fitted maximal effect; nearly all actives have a fitted effect of over 55% in size
Target sequence (P18054 whole entry, looked up): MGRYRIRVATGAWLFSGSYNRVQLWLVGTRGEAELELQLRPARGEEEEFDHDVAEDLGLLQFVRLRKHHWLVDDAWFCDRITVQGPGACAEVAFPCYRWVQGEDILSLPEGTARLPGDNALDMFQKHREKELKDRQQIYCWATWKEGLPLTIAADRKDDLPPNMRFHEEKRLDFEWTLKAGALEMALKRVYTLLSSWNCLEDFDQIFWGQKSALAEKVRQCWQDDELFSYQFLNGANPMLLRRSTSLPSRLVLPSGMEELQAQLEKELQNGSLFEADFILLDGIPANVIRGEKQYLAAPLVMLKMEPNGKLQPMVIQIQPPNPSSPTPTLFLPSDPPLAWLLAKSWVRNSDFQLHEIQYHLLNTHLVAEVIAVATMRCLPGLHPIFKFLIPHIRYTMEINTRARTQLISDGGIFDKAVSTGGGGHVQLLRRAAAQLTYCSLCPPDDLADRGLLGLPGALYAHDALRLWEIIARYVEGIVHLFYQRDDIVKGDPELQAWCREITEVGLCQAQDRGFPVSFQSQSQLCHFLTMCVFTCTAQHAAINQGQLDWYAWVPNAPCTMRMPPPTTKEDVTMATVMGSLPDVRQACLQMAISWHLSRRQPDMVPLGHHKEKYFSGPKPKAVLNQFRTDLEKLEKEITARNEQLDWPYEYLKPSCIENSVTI
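Lipoxygenase turnover measured by absorbance at 573 and 405 nm after Fe-XO development. Human 12hLO 150 nM, arachidonate 40 uM, pH 7.0 Hepes buffer with detergent; 15 min compound preincubation, 30 min reaction.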
IMPase cell inh – IMPase inhibition in cells | P97697 | CHO-M1 cells, IP1 accumulation, HTRF TR-FRET ratio | inhibition (IP1 accumulation), % at 46.1 µM | 120,000 tested, under 10 active | AID 901; active means well fitted curve in the direction sought with a large enough effect in the signal ratio, not every such curve was filed as active; inconclusive means small, poorly fitted or top-dose-only effect, or a change in a side signal; inactive means no such curve, though single readings can be large or run the other way; the % refers to the signal ratio;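 further: cells stimulated with carbachol in lithium chloride buffer; plate controls were DMSO basal wells for no effect and reference inhibitor wells for full effect; higher means more IMPase inhibition seen as more IP1 and lower FRET ratio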
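CHO-M1, 2000 cells/well, cultured 16–30 h; cpd up to 46 uM; carbachol (50 uM solution, stimulation buffer w/ 50 mM LiCl, pH 7.4), 30 min 37C; IP-One TR-FRET, 10 min RT; Ex 320/Em 665, 620; Hill-fit AC50.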
IMPase Li inh – membrane-permeable IMPase blocker, potentiated with lithium; CHO-M1 cells, IP1 TR-FRET (IP-One), carbachol + lithium; Potency, µM (titrated, usually from 59.4 µM), for inactives: at the highest dose activity, negative = IMPase inhibition, hits mostly inhibitors; actives 0.35% (n = 210,000); AID 1457;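 further: IP1 builds up when IMPase is blocked and the TR-FRET signal falls; potency means the concentration at half of the fitted maximal effect; plate controls were basal vehicle for no effect and high inhibitor control for full effect; nearly all actives have a fitted effect of over 50% in size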
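IP1 accumulation measured by competitive TR-FRET in lysed CHO-M1 cells after 30 min compound exposure at 37C, with a small lithium addition to potentiate weak responses. Hill-equation AC50 from ratio and donor-channel data.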
HPGD block – HPGD (human) dehydrogenase inhibition. P15428. purified HPGD, NADH fluorescence kinetic, PGE2 substrate. Potency, µM, for the others: at the top dose activity change, negative = inhibition, most hits filed as inhibitors. actives 4.3% (n = 150,000). AID 894; active means well fitted inhibition curve with a large enough effect, not every such curve was filed as active; inconclusive means small, poorly fitted or top-dose-only effect, or another doubt; inactive means no such curve, though single readings can be large or run the other way; further: potency means the concentration at half of the fitted maximal effect
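NADH formation kinetics: reaction with 30 uM PGE2 and 1 mM NAD+ (final), 20 nM enzyme, Tris-HCl pH 8 with Tween 20, after 15 min compound preincubation at room temperature. Fluorescence change, last versus first of five reads.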
Numbers without * were called inactive; ? = inconclusive; nt = not tested or not shown; [ ] = remark or other dose. Unless noted, the call rests on the fitted dose curve; in most records, active means well fitted curve in the direction sought with a large enough effect; inconclusive means small, poorly fitted or top-dose-only effect, or another doubt; inactive means no such curve, though single readings can be large; an effect the other way counts as inactive or inconclusive. Unless noted, on the % scale 0 is the no-effect control and ±100 the full control effect.

SMILES | ALOX15B inhib | PNC assembly inh | ALOX12 inhib | IMPase cell inh | IMPase Li inh | HPGD block
COc1cccc2c1C(=O)c1c(O)c3c(c(O)c1C2=O)C[C@@](O)(C(=O)CO)C[C@@H]3O[C@@H]1C[C@H](N)[C@H](O)[C@H](C)O1 | nt | nt | nt | nt | 10% | -8%
CCCCCn1c(Sc2ncccn2)nc2c1c(=O)[nH]c(=O)n2C | nt | 186 | -1% | -6 | 10% | -3%
Cc1nn(Cc2ccc(C(=O)n3cccn3)o2)c(C)c1Br | nt | -11 | 5% | -6 | 10% | -4%
O=C(O)c1ccc2c(c1)C(=O)N(c1cccc(C(=O)/C=C/c3ccccc3)c1)C2=O | nt | nt | nt | nt | -3% | nt
CC(=O)N1CCN(C(=S)c2ccc(N(C)C)cc2)CC1 | -9% | 9 | -8% | 2 | ? | 20µM*
N#Cc1ccccc1CN1C(=O)S/C(=C/c2cccn2-c2ccc(C(=O)O)cc2)C1=O | -19% | ? | -3% | 0 | 23%[38.3 µM] | 28µM*
COc1ccc(Nc2nc3ccc(C)cc3nc2-n2nc(C)cc2C)cc1Cl | nt | nt | nt | 3 | nt | nt
O=C(Nc1ccccc1Cl)c1ccccc1Cl | 1% | 25 | -1% | 2 | -1%[38.3 µM] | 28µM*
COC(=O)c1c(NC(=O)c2ccco2)sc(C(=O)N2CCCC2)c1C | 0% | -18 | -1% | 3 | -11%[38.3 µM] | 18µM*
CCOC(=O)C1CCCN(C(=O)c2ccccc2NC(C)=O)C1 (stereo not drawn) | 9% | ? | 2% | 4 | 10%[38.3 µM] | -7%
Nc1c(C(=O)C2CC2)sc2nc(-c3ccccc3)cc(C(F)(F)F)c12 | nt | 39 | -4% | -24 | 13µM* | 28µM*
Cc1onc(-c2c(F)cccc2Cl)c1C(=O)NCCc1ccc(S(N)(=O)=O)cc1 | 2% | -95* | 2% | -3 | -8%[38.3 µM] | -23%
CCCCSc1nnc2[nH]c(=O)cc(N)n12 | 4% | 25 | -7% | 0 | 22%[38.3 µM] | 16µM*
CN(c1ccc(OCC(=O)N2CCCCC2)cc1)S(=O)(=O)c1cccs1 | 10% | -9 | -5% | -15 | 4%[38.3 µM] | 14µM*
Nc1nc(-c2ccc3c(c2)CCC(=O)N3)cs1 | nt | nt | nt | nt | -1% | nt
Cc1ccc(-c2ccc(=O)n(CC(=O)N3CCN(c4cccc(C)c4)C(C)C3)n2)cc1 (stereo not drawn) | 5% | -24 | -8% | 6 | -1%[38.3 µM] | -12%
NC(=O)C1CCN(C2=C(Cl)C(=O)c3ccccc3C2=O)CC1 | nt | -23 | 5% | 29 | 90%[38.3 µM] | 14µM*
COc1ccc(C2C(C(=O)NCc3ccccn3)c3ccccc3C(=O)N2C)cc1OC (stereo not drawn) | 5% | -88* | -4% | -2 | -19%[38.3 µM] | -15%
O=C(Nc1cccc(C(F)(F)F)c1)n1cc(-c2ccccn2)c(N2CCOCC2)n1 | nt | nt | nt | nt | -1% | nt
Cc1c(C)c2cc(Cl)c(OCc3nn[nH]n3)cc2oc1=O | -6% | -122* | -1% | -4 | nt | nt
COc1ccccc1NC(=O)N1CCCC1C(=O)Nc1ccc2c(c1)OCO2 (stereo not drawn) | nt | -13 | -2% | 15 | 7% | -9%
O=S(=O)(c1ccccc1)c1ccccc1/C=N\O | 11% | -96* | -5% | 5 | 16%[38.3 µM] | -27%
N#Cc1nc(-c2ccco2)oc1NCc1cccnc1 | -3% | 36 | 2% | -13 | 18%[38.3 µM] | ?
Cc1occc1C(=O)N1CCN(C(=O)C2CCCO2)CC1 (stereo not drawn) | -5% | -8 | -1% | -5 | 13%[38.3 µM] | -8%
CC(C)(C)CC(=O)Nc1cccc(-c2cn3cccnc3n2)c1 | nt | nt | nt | nt | 2% | nt
SMILES | ALOX15B inhib | PNC assembly inh | ALOX12 inhib | IMPase cell inh | IMPase Li inh | HPGD block
CCC(C)NC(=O)CSC1=Nc2ccccc2C2=NC(CC(=O)NCc3ccccc3)C(=O)N12 (stereo not drawn) | nt | -100* | 2% | ? | -6% | ?
COc1ccc(-c2noc(CCC(=O)N3CCC(C)CC3)n2)cc1 | -7% | -29 | -2% | -4 | 8%[38.3 µM] | 5µM*
CC(C)Cc1nnc(NC(=O)Cc2ccccc2[N+](=O)[O-])s1 | nt | ? | -2% | nt | 3% | 32µM*
O=C(CSc1nnc(NC(=O)Cc2ccccc2)s1)NCC1CCCO1 (stereo not drawn) | nt | nt | nt | nt | 6% | nt
O=C(CCCn1c(=S)[nH]c2ccccc2c1=O)NC1CCCCC1 | -3% | -12 | 1% | 4 | 29%[38.3 µM] | 20µM*
Cc1cccc(/C(N)=N/OC(=O)c2cccs2)c1 | 4% | 55 | 6% | 1 | -12%[38.3 µM] | 20µM*
CC1=NNC(=O)/C1=C\c1cn(-c2ccccc2)nc1-c1cccs1 | nt | -6 | -20% | nt | 20% | 16µM*
CCc1cc[n+](-c2nc3ccccc3nc2[N-]S(=O)(=O)c2ccc(Br)s2)cc1 | nt | ? | -8% | nt | -20% | 1%
CCOC(=O)c1cn(CC)c2ccc(S(=O)(=O)N3CCC(C)CC3)cc2c1=O | -5% | ? | 0% | 21 | 4%[38.3 µM] | 16µM*
CCc1n[nH]c2c1/C(=N\O)CC(C)(C)C2 | 0% | -17 | -1% | 3 | -4%[38.3 µM] | -6%
CN1CCN(S(=O)(=O)c2ccc3c4c(cccc24)C(=O)N3)CC1 | 2% | -91* | 1% | 2 | -17%[38.3 µM] | ?
CCCCNC(=O)/C=C/c1ccc(OC)c(Br)c1 | 4% | ? | 3% | -3 | 7% | 25µM*
C=CCNC(=O)c1ccc2nccnc2c1 | nt | ? | 6% | 1 | -5% | 16µM*
CCOC(=O)CSc1nc2c(sc(=S)n2-c2ccccc2)c(=O)[nH]1 | nt | ? | -3% | nt | -5% | 20µM*
O=C(CSc1nnnn1-c1cccc2c1CCCC2)NC1CCCC1 | -8% | ? | -2% | 7 | 9%[38.3 µM] | ?
Fc1ccc(COc2ccccc2C(=S)N2CCCC2)cc1 | nt | -11 | 1% | nt | 18% | 8.9µM*
CCc1cccc(C)c1NC(=O)CSc1nnc(N)s1 | nt | nt | nt | -5 | nt | nt
Cc1ccc(-n2cc[nH]c2=S)cc1C | nt | 35 | -3% | nt | -5% | 22µM*
COc1cccc(/C=C/C(=O)OCC(=O)Nc2ccc(N3CCOCC3)cc2)c1OC | nt | nt | nt | nt | 5% | nt
COc1ccc(C(O)c2nc3ccccc3s2)cc1 (stereo not drawn) | -14% | -11 | -5% | -3 | -3%[38.3 µM] | -26%
O=C(/C=C/c1ccccc1Cl)Nc1ccc(-c2nnc3n2CCCCC3)cc1 | nt | -6 | 0% | nt | -9% | 4µM*
S=c1nc[nH]c2c1sc1nc(N3CCOCC3)c3c(c12)CCCC3 | nt | nt | nt | nt | 11µM* | nt
c1ccc2c(c1)OCC(c1nn3c(Cn4nnc5ccccc54)nnc3s1)O2 (stereo not drawn) | -23% | -7 | -3% | 2 | 8% | 10µM*
CCCC(=O)NCc1ccc2c(c1)cc(C)n2C | -8% | 47 | -2% | 1 | -13%[38.3 µM] | 7.9µM*
O=C(COc1ccccc1-c1ccccc1)NCc1cccc(Cl)c1 | nt | ? | -3% | 18 | nt | nt
Cc1ccc(-c2cc(-c3ccccc3)[nH]c(=S)c2C#N)cc1 | 6%[11.4 µM] | 25 | 2% | -9[1.84 µM] | ? | -11%
CC1CCCC(C)N1C(=O)COc1ccccc1F (stereo not drawn) | nt | nt | nt | nt | 0% | nt
